This note sets out measurements from PubChem BioAssay.

Assay [1] has as its system PRMT1 (protein arginine N-methyltransferase 1). The assay is described as follows: small molecules binding arginine methyltransferase PRMT1 – biochemical, small-molecule microarray, 635 nm fluorescence, primary screen (AID 1088).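 Also: binding of Prmt1 protein to compounds spotted on small-molecule microarray slides.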 Particulars: higher = more signal.
Assay [2] in a line: growth effects on S. cerevisiae YJM789 – YJM789 clinical isolate, OD600, 24 h, basal, primary screen (AID 1089).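 Also: growth of clinical yeast isolate S. cerevisiae YJM 789 seeded 1000 cells per well; test concentration not given here.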 Conditions: higher = more signal, called active from +8 up or from −8 down.
Assay [3] in a line: S. pombe growth modifiers, basal conditions – strain 972, OD600, 24 h, no modulator, primary screen (AID 1090).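 Also: basal condition with compound alone and no growth modifier present; test concentration not given here.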 Conditions: S. pombe 972 growth, higher = more signal, called active from +8 up or from −8 down.
Assay [4] can be described thus: budding yeast growth modifiers under rapamycin – strain BY4716, OD600, 96 h, primary screen (AID 1091). Also: test concentration not given here. Particulars: S. cerevisiae BY4716 + rapamycin, higher = more signal, called active from +8 up or from −8 down.
Assay [5] concerns the target Torsin-1A-interacting protein 2 (Homo sapiens) (UniProt Q8NFQ8). The assay is described as follows: small molecules binding lysate-expressed LULL1 – cell lysate, human LULL1 lysate, 635/667 nm fluorescence, primary screen (AID 1092).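 Also: probe is lysate of COS7 cells overexpressing human LULL1; score merges per-feature 667 nm fluorescence with signal-to-noise.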 Particulars: small-molecule microarray, hLULL1 lysate binding, 635 nm fluorescence; higher = more signal.
The nature of assay [6]: optical density change of DRC41 E. coli – strain DRC41, OD650, 24 h, E. coli filamentation project, primary screen (AID 1093).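 Also: MC1000 strain lacking acrAB efflux and sulA so SOS filamentation is blocked; test concentration not given here.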 Particulars: E. coli DRC41 growth, higher = more signal, called active from +8 up or from −8 down.
The nature of assay [7]: probe aLefty2 binding to arrayed compounds – biochemical, biotinylated probe, 635/667 nm fluorescence, primary screen (AID 1094).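 Also: score merges spot fluorescence near 667 nm with spot signal-to-noise ratio.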 Conditions: small-molecule microarray, higher = more signal.
Assay [8] deals with Noggin (protein binding on small-molecule microarray). Put plainly: small molecules binding Noggin protein – biochemical, 635/667 nm fluorescence, primary screen (AID 1095).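 Also: score merges 667 nm feature fluorescence with signal to noise over triplicate slides.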 Particulars: 635 nm fluorescence, higher = more signal.
Assay [9] concerns the target Neurogenic locus notch homolog protein 3 (Homo sapiens) (UniProt Q9UM47). Put plainly: small molecules binding NOTCH3 protein – biochemical, 635/667 nm fluorescence, primary screen (AID 1096). Particulars: small-molecule microarray, 635 nm fluorescence, higher = more signal.
Assay [10] in a line: probe aEGFR binding to arrayed compounds – biochemical, biotinylated probe, 635/667 nm fluorescence, primary screen (AID 1097).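 Also: probe is a biotinylated anti-EGFR antibody binding compounds printed on slides; score combines fluorescence near 667 nm and signal to noise of each spot.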 Particulars: small-molecule microarray, higher = more signal.

Active and inactive are the calls of the source.

Chain of Torsin-1A-interacting protein 2 (Homo sapiens) (Q8NFQ8 whole entry, looked up): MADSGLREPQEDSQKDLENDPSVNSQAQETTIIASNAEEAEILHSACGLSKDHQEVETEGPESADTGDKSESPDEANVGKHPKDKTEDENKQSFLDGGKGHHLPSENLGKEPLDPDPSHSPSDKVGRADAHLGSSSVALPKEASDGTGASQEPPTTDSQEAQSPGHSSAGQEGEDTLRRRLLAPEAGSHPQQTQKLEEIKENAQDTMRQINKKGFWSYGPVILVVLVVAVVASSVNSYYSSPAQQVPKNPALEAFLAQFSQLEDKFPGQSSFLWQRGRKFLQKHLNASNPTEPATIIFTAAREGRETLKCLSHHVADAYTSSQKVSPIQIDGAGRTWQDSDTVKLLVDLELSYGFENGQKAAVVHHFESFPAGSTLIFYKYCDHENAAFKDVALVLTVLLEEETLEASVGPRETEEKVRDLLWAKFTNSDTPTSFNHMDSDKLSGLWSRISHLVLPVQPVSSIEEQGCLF
Chain of Neurogenic locus notch homolog protein 3 (Homo sapiens) (Q9UM47 whole entry, looked up): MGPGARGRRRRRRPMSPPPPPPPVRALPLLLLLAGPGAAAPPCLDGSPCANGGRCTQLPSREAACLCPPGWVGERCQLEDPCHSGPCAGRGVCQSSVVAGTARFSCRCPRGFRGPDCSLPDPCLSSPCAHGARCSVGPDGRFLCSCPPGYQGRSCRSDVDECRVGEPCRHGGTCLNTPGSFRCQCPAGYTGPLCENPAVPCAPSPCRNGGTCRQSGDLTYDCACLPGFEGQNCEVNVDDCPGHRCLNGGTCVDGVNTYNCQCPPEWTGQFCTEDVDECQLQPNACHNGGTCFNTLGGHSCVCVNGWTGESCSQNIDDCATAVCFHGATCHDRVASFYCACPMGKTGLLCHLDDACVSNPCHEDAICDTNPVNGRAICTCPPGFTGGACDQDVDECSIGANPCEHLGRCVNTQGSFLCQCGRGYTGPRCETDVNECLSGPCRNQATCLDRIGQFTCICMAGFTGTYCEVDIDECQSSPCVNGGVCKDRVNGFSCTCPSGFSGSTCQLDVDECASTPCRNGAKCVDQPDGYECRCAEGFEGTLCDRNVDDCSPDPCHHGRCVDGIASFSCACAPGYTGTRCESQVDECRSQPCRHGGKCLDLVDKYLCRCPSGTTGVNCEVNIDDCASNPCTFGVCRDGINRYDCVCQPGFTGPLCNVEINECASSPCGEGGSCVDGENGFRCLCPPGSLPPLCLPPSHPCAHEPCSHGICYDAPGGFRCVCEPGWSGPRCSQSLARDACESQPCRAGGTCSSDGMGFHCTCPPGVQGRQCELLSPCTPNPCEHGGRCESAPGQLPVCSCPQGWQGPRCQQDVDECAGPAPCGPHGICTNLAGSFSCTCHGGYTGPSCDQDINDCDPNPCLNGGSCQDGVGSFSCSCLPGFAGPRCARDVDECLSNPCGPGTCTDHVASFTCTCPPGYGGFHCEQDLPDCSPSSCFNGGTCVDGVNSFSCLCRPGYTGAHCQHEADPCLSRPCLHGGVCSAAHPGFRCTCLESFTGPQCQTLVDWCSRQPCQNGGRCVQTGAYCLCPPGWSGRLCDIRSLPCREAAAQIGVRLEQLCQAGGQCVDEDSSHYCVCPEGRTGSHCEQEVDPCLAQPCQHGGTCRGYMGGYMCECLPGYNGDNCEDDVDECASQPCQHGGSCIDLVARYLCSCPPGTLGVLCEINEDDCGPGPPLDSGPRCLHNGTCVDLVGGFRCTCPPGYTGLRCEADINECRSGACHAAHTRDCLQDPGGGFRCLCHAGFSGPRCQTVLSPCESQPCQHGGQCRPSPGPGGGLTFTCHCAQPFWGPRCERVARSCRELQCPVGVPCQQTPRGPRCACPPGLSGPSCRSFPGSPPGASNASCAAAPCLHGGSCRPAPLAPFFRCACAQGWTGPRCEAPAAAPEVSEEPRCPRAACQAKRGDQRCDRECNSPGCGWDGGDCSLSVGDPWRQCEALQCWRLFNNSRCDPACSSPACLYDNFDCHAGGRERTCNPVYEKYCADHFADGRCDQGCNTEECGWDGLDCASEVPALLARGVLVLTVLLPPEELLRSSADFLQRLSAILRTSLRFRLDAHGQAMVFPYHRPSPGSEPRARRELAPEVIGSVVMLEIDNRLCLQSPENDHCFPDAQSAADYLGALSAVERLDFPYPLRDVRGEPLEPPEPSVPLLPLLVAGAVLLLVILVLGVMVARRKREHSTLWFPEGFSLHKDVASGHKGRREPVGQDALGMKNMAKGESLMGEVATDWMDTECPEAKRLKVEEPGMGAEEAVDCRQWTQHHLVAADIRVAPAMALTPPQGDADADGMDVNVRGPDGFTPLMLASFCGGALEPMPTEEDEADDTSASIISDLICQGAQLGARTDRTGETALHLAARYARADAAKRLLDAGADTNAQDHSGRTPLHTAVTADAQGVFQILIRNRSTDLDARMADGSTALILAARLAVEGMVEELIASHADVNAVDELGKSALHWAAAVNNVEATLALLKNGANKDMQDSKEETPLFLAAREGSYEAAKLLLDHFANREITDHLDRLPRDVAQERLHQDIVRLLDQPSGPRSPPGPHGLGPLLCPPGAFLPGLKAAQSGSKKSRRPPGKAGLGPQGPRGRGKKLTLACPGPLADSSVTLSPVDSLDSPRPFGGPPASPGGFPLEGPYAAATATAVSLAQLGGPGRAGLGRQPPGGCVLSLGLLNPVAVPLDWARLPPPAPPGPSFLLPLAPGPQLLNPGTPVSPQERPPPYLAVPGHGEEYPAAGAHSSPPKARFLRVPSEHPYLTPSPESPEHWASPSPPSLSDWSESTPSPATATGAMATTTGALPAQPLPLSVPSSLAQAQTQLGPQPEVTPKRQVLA

As for `CC(C)(C)OC(=O)CC[C@@]1(C(N)=O)N=C(c2ccc(OCCCO)cc2)O[C@@H]1c1ccccc1`, the composite z-score turned out to be 1.57 in [1]; 3.17 in assay [5]; 0.0917 in assay [7]; 0.392 in assay [8]; 0.79 in assay [9]; 0.106 in assay [10]. The z-score in [2] was -0.145 (inactive); in assay [3], -0.589 (inactive); in assay [4], -0.399 (inactive); in assay [6] it was -0.511 (inactive).

For the compound `CCOC(=O)C[C@H]1[C@H](OC(=O)c2cc3ccccc3oc2=O)[C@@H](NC(=O)Cc2ccc(OC)cc2)c2cc(OCCCO)ccc2N1C(=O)c1ccccc1`, the composite z-score in assay [1] was 0.242; in assay [5], 1.08; in assay [7], -0.139; in assay [8] it was 0.558; in assay [9] it was 0.0769; in assay [10] it was -0.0174. Besides, the z-score is -0.0987 (inactive) in assay [2], -0.507 (inactive) in [3], 0.279 (inactive) in assay [4] and 0.201 (inactive) in assay [6].

Consider `COC(=O)[C@@]1(Cc2ccc(OC)cc2)[C@H]2c3cc(C(=O)N4CCCC4)n(Cc4ccsc4Br)c3C[C@H]2CN1C(=O)c1ccccc1`, for which the composite z-score is -0.356 in assay [1]; 2.91 in [5]; 0.498 in assay [7]; -0.0969 in assay [8]; 0.855 in [9]; 0.122 in assay [10]. The z-score in assay [2] was -0.168 (inactive); in assay [3] it was 0.0021 (inactive); in [4], -0.887 (inactive); in assay [6], -0.29 (inactive).

Turning to `COc1ccc([C@H]2OC[C@@H]3CC4(CC=CC4)C(=O)N32)cc1`, the composite z-score in [1] is 1.08; in assay [5], 1.24; in assay [7], -0.0171; in assay [8], 1.08; in assay [9] it was 0.527; in assay [10], 0.0376. The z-score is -0.205 (inactive) in assay [2], 0.0197 (inactive) in [3], -0.451 (inactive) in [4] and -0.472 (inactive) in assay [6].

Take `[N-]=[N+]=NCc1ccccc1C[C@@]1(C(=O)NCC(O)CO)N=C(c2ccc(OCCCO)cc2)O[C@@H]1c1ccccc1N=[N+]=[N-]` (stereo not given in full): the composite z-score in assay [1] stood at 1.53; in [5], 3.53; in assay [7], 0.36; in assay [8] it was 0.633; in assay [9] it was 0.618; in [10], 0.118. For the same compound, the z-score was -1.01 (inactive) in assay [2], -0.348 (inactive) in assay [3], 1.99 (inactive) in [4] and 1.73 (inactive) in assay [6].

Consider `CC(C)[C@@H](CO)NC(=O)[C@H]1[C@@H](c2ccccc2)N(c2ccccc2)O[C@@H]1C`, for which the composite z-score in assay [1] is -0.159; in [5], 1.02; in assay [7] it was -0.193; in assay [8] it was 0.171; in [9] it was -0.271; in assay [10], -0.177. The z-score is -0.0247 (inactive) in [2], -0.207 (inactive) in assay [3], 0.072 (inactive) in [4] and 1.08 (inactive) in assay [6].

Regarding `COc1ccc(CCN2C(=O)[C@@]3(Cc4ccccc42)c2ccccc2C(=O)N(Cc2ccccc2C(F)(F)F)[C@H]3c2ccc(CO)cc2)cc1`, the composite z-score in assay [1] was 0.67; in [5] it was 0.568; in assay [7], 0.0077; in [8], 0.451; in assay [9] it was -0.39; in assay [10] it was -0.276. Also, the z-score in assay [2] was 0.276 (inactive); in assay [3], -0.414 (inactive); in assay [4], -1.68 (inactive); in [6], -2.33 (inactive).

In the case of `O=C1c2ccccc2[C@](Cc2ccccc2I)(C(=O)NC2CC2)[C@H](c2ccc(CO)cc2)N1C1CCCCC1`, the composite z-score was 1.56 in [1]; 2.38 in assay [5]; -0.224 in [7]; 0.62 in assay [8]; 1.05 in assay [9]; -0.36 in assay [10]. Further, the z-score was 1.13 (inactive) in assay [2], 0.525 (inactive) in assay [3], 2.36 (inactive) in [4] and 0.257 (inactive) in assay [6].

As for `COc1ccc([Si](C)(C)[C@H]2[C@H](CCO)O[C@@]3(C(=O)N(C)c4c(Br)cc(C)cc43)[C@@H]2C)cc1`, the composite z-score in assay [1] was 1.49; in assay [5] it was 1.04; in [7], -0.1; in [8], 0.76; in [9] it was 1.1; in [10], -0.0627. The z-score is 0.117 (inactive) in assay [2], -2.89 (inactive) in [3], 34 (active) in assay [4] and 0.714 (inactive) in assay [6].

In the case of `COc1ccc([Si](C)(C)[C@H]2[C@H](CC(=O)N3CCC[C@H]3CO)O[C@@]3(C(=O)N(Cc4cccc(N5C(=O)c6cccc7cccc5c67)c4)c4ccccc43)[C@@H]2C)cc1`, the composite z-score in [1] is 1.56; in [5], 2.08; in assay [7], 0.031; in assay [8], 1.57; in assay [9], 1.05; in assay [10], -0.0549. Also, the z-score is -0.0977 (inactive) in [2], 0.696 (inactive) in assay [3], -0.15 (inactive) in [4] and -0.0831 (inactive) in [6].

For `CC(C)c1ccc(NN2C(C(O)C(c3ccccc3)c3ccccc3)C=CC3C(=O)N(c4ccccc4)C(=O)C32)cc1` (stereo not given), the composite z-score in [1] worked out at 1.56; in [5], 2.63; in [7], 0.0399; in assay [8], 0.63; in assay [9] it was 1.06; in assay [10], 0.104. For the same compound, the z-score in assay [2] was 0.709 (inactive); in assay [3], -0.223 (inactive); in assay [4] it was 1.04 (inactive); in assay [6], -2.08 (inactive).

As to `C=CCN1C(=O)[C@]2(O[C@H](CCO)[C@@H]([Si](C)(C)c3ccc(OC)cc3)[C@@H]2C)c2cc(N3CCCCC3=O)ccc21`, the composite z-score was 1.54 in [1]; 2.37 in assay [5]; -0.106 in [7]; 1.06 in [8]; 1.14 in assay [9]; 0.048 in assay [10]. Also, the z-score in assay [2] was -0.242 (inactive); in [3] it was 0.413 (inactive); in assay [4] it was 2.23 (inactive); in assay [6], 1.27 (inactive).

Regarding `CC(C)C(=C=CC[C@@H](O)c1ccccc1OCCO)CCO`, the composite z-score in [1] is 0.895; in assay [5] it was -0.559; in [7] it was -0.0998; in assay [8], 0.315; in assay [9] it was 0.428; in assay [10] it was -0.096. Also, the z-score in assay [2] was -2.18 (inactive); in assay [3], -17.8 (active); in [4] it was -2.09 (inactive); in [6], 0.364 (inactive).

In the case of `CN(C)C(=O)[C@@]1(Cc2ccccc2CN=[N+]=[N-])N=C(c2ccc(OCCCO)cc2)O[C@H]1c1ccccc1`, the composite z-score in assay [1] is 1.32; in [5], 3.32; in assay [7], 0.0561; in [8], 0.788; in [9] it was 0.301; in assay [10], -0.0356. Also, the z-score was 0.365 (inactive) in [2], 0.0586 (inactive) in assay [3], 34.7 (active) in assay [4] and 0.632 (inactive) in [6].
